Most compounds without a hit are left out; they make up all but 2.2% or so of the library.
MEKK2wt PB1 HTS: raises or lowers MEK5 binding to wildtype human MEKK2 PB1 domain; Q9Y2U5; bead flow cytometry, Alexa488-MEK5 binding to MEKK2 WT; actives lie on both sides; binding response (% of control), % at 10 µM; 290,000 compounds, 1.1% hits; AID 1531; in the data active = binding response below about 67% or above about 130%
VLA-4 inh: inhibition in a human VLA-4 binding assay; VLA-4 expressing cells, ligand binding flow cytometry; P13612; 330,000 compounds, 0.2% hits; inhibition, % (about 7 µM as worked out from the volumes in the protocol); in the data active = inhibition above about 50%
MEKK3 PB1 HTS: raises or lowers MEK5 binding to the human MEKK3 PB1 domain; bead-based flow cytometry, Alexa488-MEK5 binding to MEKK3; actives lie on both sides; 0 = blocked by unlabeled MEK5, 100 = vehicle; binding response (% of control), % at 10 µM; 290,000 compounds, 1.4% hits; AID 1529;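 active = binding response more than 3 SD above or below the average of its plate-row segment, actives on both sides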;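 also: Alexa488 bead fluorescence after subtracting the streptavidin-only scavenger bead signal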
Target sequence (Q99759 whole entry, looked up, the tested form may be a part): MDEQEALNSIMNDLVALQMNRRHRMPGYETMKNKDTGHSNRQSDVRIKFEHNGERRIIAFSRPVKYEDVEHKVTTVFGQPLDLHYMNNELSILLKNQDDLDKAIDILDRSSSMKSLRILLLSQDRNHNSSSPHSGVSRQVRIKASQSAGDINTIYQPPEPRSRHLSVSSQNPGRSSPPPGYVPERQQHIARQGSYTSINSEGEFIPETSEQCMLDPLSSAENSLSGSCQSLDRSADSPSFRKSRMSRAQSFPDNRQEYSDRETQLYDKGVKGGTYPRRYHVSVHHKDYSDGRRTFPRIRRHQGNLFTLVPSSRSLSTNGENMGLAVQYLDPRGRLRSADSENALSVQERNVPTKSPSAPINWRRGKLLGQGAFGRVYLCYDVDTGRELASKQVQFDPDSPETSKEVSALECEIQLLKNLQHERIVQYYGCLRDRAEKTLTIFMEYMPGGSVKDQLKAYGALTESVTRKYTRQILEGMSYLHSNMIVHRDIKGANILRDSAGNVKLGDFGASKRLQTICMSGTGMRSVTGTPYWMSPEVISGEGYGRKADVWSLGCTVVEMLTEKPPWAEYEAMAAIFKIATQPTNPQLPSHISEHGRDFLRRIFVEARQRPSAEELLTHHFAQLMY
MEKK2mut PB1 HTS: signal of MEK5 binding to mutant human MEKK2 PB1 domain; 290,000 compounds, 0.35% hits; bead flow cytometry, Alexa488-MEK5 binding to MEKK2 mutant; AID 1530; percent response, % at 10 µM; in the data active = percent response above about 24%, passing the limit was not always enough
MEKK2wt confirm: raises or lowers MEK5 binding to wildtype human MEKK2, retest. binding response (% of control), % at 10 µM. bead flow cytometry, Alexa488-MEK5 binding to MEKK2 WT; actives lie on both sides. shares compounds with MEKK3 PB1 HTS. 5,900 compounds, 2.4% hits; in the data active = binding response below about 16% or above about 210%; inactive = in between
MEKK2mut-MEK5: signal of MEK5 binding to mutant human MEKK2, retest. shares compounds with MEKK3 PB1 HTS. bead flow cytometry, Alexa488-MEK5 binding to MEKK2 mutant. percent response, % at 10 µM. 5,900 compounds, 2% hits. AID 1893; in the data active = percent response mostly above about 71%, no sharp cut-off; inactive = mostly below about 38%;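 also: higher means compound restores mutant binding toward wildtype level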
MEKK3 confirm: MEKK3-MEK5 PB1 inhibition, single concentration confirmation | shares compounds with MEKK3 PB1 HTS | bead flow cytometry, Alexa488-MEK5 binding to MEKK3; hits give low values | binding response (% of control), % at 10 µM | 5,900 compounds, 1.8% hits | AID 1894;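 active = binding response below 72% of control, or above a set upper limit, though filed actives all read lower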;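 also: 100% = DMSO only wells and 0% = binding blocked by excess unlabeled MEK5; lower values mean stronger disruption of MEK5 binding to MEKK3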
* hit, by the source's call; . = not tested or not shown; [ ] = remark or other dose.

SMILES | MEKK2wt PB1 HTS | VLA-4 inh | MEKK3 PB1 HTS | MEKK2mut PB1 HTS | MEKK2wt confirm | MEKK2mut-MEK5 | MEKK3 confirm
O=C(/C=C/c1ccc(F)cc1)Nc1cc(S(=O)(=O)N2CCOCC2)ccc1N1CCCC1 | 88 | 0 | 101 | 9 | . | . | .
O=C(c1ccccc1)N1CCc2ccccc21 | 99 | -5 | 96 | 0 | . | . | .
N#CC1=C(S)N(c2ccccc2)C(c2ccc(-c3cccc(Cl)c3)o2)NC1=O (centres undefined) | 101 | -2 | 130* | 0 | 95 | -7 | 100
CCOC(=O)c1cc(C)n(-c2c(C)n(C)n(-c3ccccc3)c2=O)c1C | 105 | 2 | 103 | 11 | . | . | .
C/C(=N\NC(=O)Cn1nc(C)c([N+](=O)[O-])c1C)c1ccc(Cl)s1 | 114 | 14 | 128* | 31 | 95 | 0 | 100
Cc1ccc(C23CC4CC(CC(CN)(C4)C2)C3)cc1 | 122 | . | 107 | 7 | . | . | .
C/C(=C\c1ccccc1)CN1CCC(C(=O)N2CCCCC2)CC1 | 109 | -22 | 138* | 3 | 104 | 4 | 102
CCOc1ccccc1NC(=O)CSc1nc2nc(-c3cccs3)cc(C(F)(F)F)c2c(=O)[nH]1 | 59*[inhibitor] | 4 | 73*[inhibitor] | -30 | 94 | -8 | 98
CCOC(=O)c1sc2nc(CSc3ccccc3)nc(NCCN(C)C)c2c1C | 176* | 5 | 110 | 40 | 145 | 32 | 104
CCOC(=O)C1CCN(C(=O)CCc2ccc(S(=O)(=O)NC(C)C)cc2)CC1 | 109 | -2 | 107 | 2 | . | . | .
COCCCNC(=O)c1cc2cc([N+](=O)[O-])cc(OC)c2oc1=O | 51 | -18 | 39*[inhibitor] | -16 | 105 | 5 | 105
CC(C)Oc1ccc(C(=O)Nc2ccc(N3CCCC3)cc2)cc1 | 99 | -17 | 97 | -2 | . | . | .
CCN(C[C@H]1N[C@@](Cc2ccccc2)(C(=O)OC)[C@H]2C(=O)N(C)C(=O)[C@@H]12)C(=O)Nc1ccccc1 | . | 31 | . | . | . | . | .
CC1(C)CC(=O)c2cc(OCC(=O)NCCCN3CCN(c4ccc(F)cc4)CC3)ccc2O1 | 144* | -3 | 109 | 20 | 122 | 11 | 101
NC(=O)[C@@H]1CC2(CC(c3cccc(NC(=O)[C@H]4CCC(=O)N4)c3)=NO2)CN1C(=O)c1ccc(Cl)cc1 (some centres undefined) | 103 | -4 | 105 | 1 | . | . | .
O=C1C(Nc2ccccc2)=C(NS(=O)(=O)c2ccccc2)C(=O)c2ccccc21 | 106 | 12 | 139* | 0 | 96 | -7 | 92
NNC(=O)c1cc2c(s1)-c1cc(Cl)ccc1SC2 | 99 | -87 | 102 | 3 | . | . | .
O=C(O)C1CCN(S(=O)(=O)c2ccc(N3CCCC3C(=O)O)c([N+](=O)[O-])c2)CC1 (centres undefined) | 109 | -5 | 100 | 7 | . | . | .
COc1ccc(Cl)cc1NC(=O)Cn1nnc(C(=O)NCc2ccc3c(c2)OCO3)c1N | 103 | 2 | 104 | 2 | . | . | .
CC(=O)Nc1ccc(S(=O)(=O)NCCNc2ccccc2[N+](=O)[O-])cc1 | 112 | -1 | 128* | 0 | 106 | -2 | 106
Cc1ccc(CCN2CC(C(=O)NC(C)C)CC2=O)cc1 (centres undefined) | 100 | -14 | 99 | 1 | . | . | .
CCOc1ccccc1CNC(=O)Cn1c(=O)oc2ccccc21 | 105 | 26 | 103 | 7 | . | . | .
Cc1cc(C)nc(/N=C(\N)Nc2ccc(S(=O)(=O)Nc3nccc(C)n3)cc2)n1 | 88 | -14 | 102 | -9 | . | . | .
O=C(Nc1ccc2nc3n(c(=O)c2c1)CCCC3)c1cccc([N+](=O)[O-])c1 | 112 | 11 | 139* | 2 | 101 | -5 | 99
CC(=O)N1CCN(CCS(=O)(=O)c2ccc(Br)cc2)CC1 | . | 6 | . | . | . | . | .
SMILES | MEKK2wt PB1 HTS | VLA-4 inh | MEKK3 PB1 HTS | MEKK2mut PB1 HTS | MEKK2wt confirm | MEKK2mut-MEK5 | MEKK3 confirm
CCCCn1c(N)c(N(CC(C)C)C(=O)c2oc3c(Cl)cccc3c2C)c(=O)[nH]c1=O | . | 9 | . | . | . | . | .
CN(C)c1ccc(/C=N/NC(=O)c2ccco2)cc1 | 111 | 3 | 130* | 1 | 102 | 6 | 104
CC1c2[nH]c3ccccc3c2C[C@H]2C(=O)N(CCCN(C)C)CC(=O)N12 (some centres undefined) | 104 | 14 | 101 | 2 | . | . | .
COC(=O)c1ccc(N2C(=O)Nc3ccccc3N2O)cc1 | 53 | 7 | 50*[inhibitor] | -31 | 99 | -3 | 103
CCOC(=O)c1c(C)[nH]c(O)c1C=Nc1ccc(Cl)cc1 | 117 | 2 | 110 | 3 | . | . | .
CCOc1ccc2[nH]c3c(c2c1)CNCC3 | 158* | -4 | 102 | 13 | 134 | 23 | 97
Cc1ccc2nc(SC(C(=O)Nc3ccc(F)cc3)c3ccccc3)[nH]c2c1 (centres undefined) | 123 | 9 | 153* | 1 | 88 | 5 | 103
CCn1c(C)[n+](Cc2ccccc2)c2ccc(C(=O)OC)cc21 | 106 | 0 | 103 | 4 | . | . | .
CN(C)CCCN(C(=O)c1nc2ccccc2s1)c1nc2ccc(F)cc2s1 | . | 2 | . | . | . | . | .
CCN(CC)CCC(c1ccc(N(C)C)cc1)c1c(OC)cc(OC)c2c(-c3ccccc3)cc(=O)oc12 (centres undefined) | 178* | 20 | 111 | 25* | 144 | 22 | 103
Nc1nc(Cl)nc2c1ncn2C1CC(O)C(CO)O1 (centres undefined) | . | -6 | . | . | . | . | .
Cc1cccc(CN2CCN(C(c3ccccc3)c3ccc(Cl)cc3)CC2)c1 (centres undefined) | 155* | 11 | 106 | 13 | 150 | 23 | 103
O=C(O)CSc1nc(SCc2ccccc2Cl)nc2c1CCCC2 | 125 | 19 | 122* | 10 | 103 | 0 | 103
O=S(=O)(c1cccc(COc2c(Cl)cccc2Cl)c1)N1CCOCC1 | . | -6 | . | . | . | . | .
Cc1ccc(-c2nn(-c3cc(N4CCNCC4)ccc3[N+](=O)[O-])c(=O)c3ccccc23)cc1 | 145* | 12 | 99 | 15 | 153 | 30 | 109
NC(=NC(=O)c1ccccc1)N1CCN(C(c2ccccc2)c2ccccc2)CC1 | 91 | 2 | 94 | -14 | . | . | .
CCCNC(=O)COC(=O)c1cccnc1Nc1ccccc1F | 98 | 0 | 100 | -1 | . | . | .
Cc1cc(-c2nnc(SCC(=O)Nc3ccccc3F)n2N)n[nH]1 | 105 | -2 | 99 | 1 | . | . | .
CCOc1ccccc1C(C(=O)NC1CCCC1)N(C(=O)c1csnn1)C1CC1 (centres undefined) | 97 | -6 | 103 | -1 | . | . | .
CCN1CCN(C(=O)CCc2nnc(CCc3ccccc3OC)o2)[C@@H](C)C1=O | 103 | 14 | 100 | 4 | . | . | .
COc1ccc(OC)c(NC(=S)NCCSc2ccc(C)cc2)c1 | 112 | 26 | 142* | 1 | 108 | 7 | 106
CC1CC(C)CN(C(=O)CN(C)S(=O)(=O)c2ccc3c(c2)c(=O)n(C)c(=O)n3C)C1 (centres undefined) | 106 | -2 | 103 | 3 | . | . | .

Source: PubChem BioAssay
